Experimental data from publication PMC5540273 (PLoS ONE, 2017).

Legend:
Settings in all cases: concentration: 1 μM, replicates: in singlicate; n = 1
LKB1 = tested on: T1, LKB1
T1 construct: gene STK11

LOK = tested on: T2, LOK
T2 construct: gene STK10

LRRK2 = tested on: LRRK2
LTK = tested on: LTK
LYN = tested on: LYN
LZK = tested on: T3, LZK
T3 construct: gene MAP3K13

MAK = tested on: MAK
MAP3K15 = tested on: MAP3K15
MAP3K1 = tested on: MAP3K1
MAP3K2 = tested on: MAP3K2
MAP3K3 = tested on: MAP3K3
MAP3K4 = tested on: MAP3K4
MAP4K2 = tested on: MAP4K2
MAP4K3 = tested on: MAP4K3
MAP4K4 = tested on: MAP4K4
MAP4K5 = tested on: MAP4K5
MAPKAPK2 = tested on: MAPKAPK2
MAPKAPK5 = tested on: MAPKAPK5
MARK1 = tested on: MARK1
MARK2 = tested on: MARK2
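Also: KINOMEscan kinase panel screen.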

| SMILES | %Inh (LKB1) | %Inh (LOK) | %Inh (LRRK2) | %Inh (LTK) | %Inh (LYN) | %Inh (LZK) | %Inh (MAK) | %Inh (MAP3K15) | %Inh (MAP3K1) | %Inh (MAP3K2) | %Inh (MAP3K3) | %Inh (MAP3K4) | %Inh (MAP4K2) | %Inh (MAP4K3) | %Inh (MAP4K4) | %Inh (MAP4K5) | %Inh (MAPKAPK2) | %Inh (MAPKAPK5) | %Inh (MARK1) | %Inh (MARK2) |
| --- | --- | --- | --- | --- | --- | --- | --- | --- | --- | --- | --- | --- | --- | --- | --- | --- | --- | --- | --- | --- |
| Cc1ccc(O)cc1Nc1cc(C(F)(F)F)nc2ccc(-c3ccncc3)cc12 [GW630823] | 0% | 5% | 0% | 0% | 1% | 0% | 7% | 0% | 0% | 1% | 0% | 0% | 0% | 0% | 0% | 0% | 0% | 0% | 0% | 9% |
| CCCc1ccc(S(=O)(=O)NC2CCN(c3ccnc(Nc4ccc(OC)cc4)n3)C2)cc1 (stereo not shown) [GSK1379737] | 6% | 0% | 0% | 100% | 0% | 25% | 16% | 0% | 1% | 1% | 0% | 0% | 0% | 0% | 0% | 0% | 29% | 0% | 0% | 0% |
| O=C(Nc1ccccc1)Nc1ccc(Oc2ccc3nccn3n2)cc1 | 0% | 39% | 0% | 0% | 0% | 0% | 0% | 0% | 0% | 0% | 9% | 21% | 0% | 0% | 0% | 0% | 0% | 0% | 0% | 0% |
| Nc1nc(-c2ccc3c(N)n[nH]c3c2)cc(N2CCC[C@@H](C(=O)Nc3ccccc3)C2)n1.O=C(O)C(F)(F)F.O=C(O)C(F)(F)F [GSK2288359] | 6% | 0% | 0% | 15% | 0% | 0% | 29% | 2% | 15% | 0% | 0% | 28% | 0% | 0% | 5% | 6% | 0% | 0% | 0% | 0% |
| c1ccc(-c2ccc3c(-c4ccnc(Nc5ccc6c(c5)OCCO6)n4)cnn3n2)cc1 [GW818941] | 0% | 17% | 29% | 0% | 0% | 0% | 100% | 11% | 1% | 0% | 0% | 14% | 6% | 4% | 23% | 20% | 5% | 13% | 0% | 0% |
| Cl.Fc1ccccc1COc1ccc(Nc2ncnc3ccc(-c4nnc(C(F)(F)F)o4)cc23)cc1Cl [GW424170] | 12% | 0% | 0% | 0% | 0% | 0% | 10% | 0% | 0% | 0% | 0% | 15% | 0% | 0% | 0% | 0% | 0% | 0% | 0% | 0% |
| Nc1nc(-c2ccccn2)c(-c2ccnc3ccccc23)s1 [GW548057] | 8% | 0% | 0% | 0% | 0% | 51% | 12% | 11% | 10% | 0% | 0% | 4% | 0% | 0% | 4% | 0% | 0% | 0% | 0% | 0% |
| Cl.c1ccc(Cn2ccc3cc(Nc4ncnc5ccccc45)ccc32)cc1 [GW275568] | 0% | 32% | 0% | 6% | 0% | 35% | 25% | 0% | 0% | 0% | 0% | 5% | 0% | 1% | 4% | 3% | 7% | 0% | 17% | 28% |
| CC(C)(C)c1ccc(-n2cnc3c(N)ncnc32)cc1 [SKF-97263] | 0% | 2% | 22% | 6% | 5% | 0% | 8% | 16% | 8% | 1% | 0% | 10% | 11% | 5% | 6% | 6% | 23% | 8% | 0% | 0% |
| COc1ccc(Nc2nccc(N3CCC(NC(=O)Nc4ccc5c(c4)OCO5)C3)n2)cc1 (stereo not shown) [GSK1379745] | 4% | 0% | 1% | 18% | 1% | 39% | 20% | 3% | 12% | 14% | 0% | 15% | 0% | 5% | 5% | 4% | 17% | 0% | 0% | 0% |
| COC(=O)c1cccc(NC(=O)NCCNc2ccnc(Nc3ccc(F)cc3)n2)c1 [GSK1379883] | 16% | 0% | 0% | 0% | 0% | 1% | 26% | 0% | 0% | 0% | 0% | 0% | 0% | 0% | 0% | 0% | 24% | 0% | 0% | 0% |
